Records with an inconclusive call do not appear. Where a call stands in place of a potency, no number is given. The source made the active and inactive calls. Calls come from the whole dose curve; as a rule, active = well fitted inhibition curve with a large enough effect; inconclusive = small, poorly fitted or top-dose-only effect; inactive = no such curve, though single readings can be large or run the other way.
Assay: Confirmatory qHTS for Identification of Small Molecule Inhibitors of Huntingtin Promoter Activity; note: nearly all actives have a fitted effect of over 65% in size
Conditions: HEK293 HTT promoter firefly luciferase reporter, 24 h; series mostly up to 57.5 µM
Summary of the method: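 Plated reporter HEK293 cells (24 h) received library compounds at up to 57.5 uM final or 50 uM PTC124, incubated 24 h at 37C; firefly luciferase luminescence was then recorded with Dual-Glo reagent.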
Potency is the fitted concentration of half-maximal effect.

Structure (SMILES)	Potency
COc1ccc(C(=O)Nc2cccc(-c3cn4ccsc4n3)c2)c(OC)c1	inactive
CCc1ccc(NC(=O)Nc2cn(C)c(=O)c3ccccc23)cc1	inactive
CC(=O)Nc1ccc(S(=O)(=O)Nc2cc(-c3cn4ccccc4n3)ccc2C)cc1	inactive
CC1CCN(C(=O)CN2c3ccc(Br)cc3-c3ccccc3S2(=O)=O)CC1	inactive
C#Cc1cccc(Nc2ncnc3cc(OC)c(OCCCCCCC(=O)NO)cc23)c1	inactive
Cc1ccc(CN2CCSc3ccc(C(=O)NCC(C)c4ccccc4)cc32)cc1 (configuration not stated)	inactive
C=Cc1ccc(Cn2c(C(=O)O)c(CNCc3ccccc3)c3ccc(C)cc32)cc1	21.3 µM (active)
COc1ccc(NC(=O)Cn2c(SCc3ccc(C)cc3)nc3cccnc32)cc1OC	inactive
Cc1cc(NC(=O)c2cc(-c3ccc(Cl)cc3)on2)nn1Cc1ccc(Cl)cc1	inactive
CCCS(=O)(=O)NCCc1sc2nc(-c3ccc(F)cc3)nn2c1C	inactive
Cc1ccc(S(=O)(=O)n2nc(-c3ccco3)nc2NCc2ccccc2Cl)cc1	inactive
Cc1cc(C)c(Cn2c3ccccc3c3cnn(CC(=O)N4CCCCC4)c(=O)c32)c(C)c1	inactive
Cc1ccc(C)c(N2CCN(C(=O)C3CCN(c4nc(-c5ccc(C(C)C)cc5)no4)CC3)CC2)c1	0.239 µM (active)
CCCCC(=O)Nc1cccc(-c2nc3ccccc3s2)c1	inactive
O=C(CSc1nccn1Cc1ccco1)Nc1cc(C(F)(F)F)ccc1Cl	inactive
COc1ccc(-c2nnc(C3CCN(C(=O)c4ccccc4F)CC3)o2)cc1	inactive
O=C(NCc1cccnc1)C(=O)NCC(c1cccnc1)N1CCN(c2ccccc2F)CC1 (configuration not stated)	inactive
CN(C)c1ccc(C(=C2C=CC(=[N+](C)C)C=C2)c2ccc(N(C)C)cc2)cc1	3.01 µM (active)
Cc1ccccc1OCc1ccc(-c2nc(C#N)c(NCc3cccnc3)o2)o1	19 µM (active)

Structure (SMILES)	Potency
CCN(CC)S(=O)(=O)c1ccc(NC(=O)CCc2c(C)nc3cc(-c4ccc(Cl)cc4)nn3c2C)cc1	0.301 µM (active)
CCOc1ccccc1NC(=O)C(=O)c1cc(C)n(-c2ccc(F)cc2)c1C	inactive
C#C[C@]1(O)CC[C@H]2[C@H]3CCc4cc(OC)ccc4[C@H]3CC[C@@]21C	inactive
CCCCOC(=O)c1ccc(NC(=O)c2sc3nc(C)cc(C)c3c2N)cc1	12 µM (active)
COCCn1c2c([n+](Cc3cnccn3)c1C)C(=O)c1ccccc1C2=O	0.0953 µM (active)
CN(C)c1ccc(C(=O)NCCCCCCC(=O)NO)cc1	inactive
O=C(Cc1ccccc1)Nc1cccc(-c2cn3cccnc3n2)c1	inactive
CC(C)(C)C(=O)NCCc1nc2ccccc2n1CCCCOc1ccc(Cl)cc1	26.9 µM (active)
CCOc1ccc(C(=O)NCc2ccc3c(c2)CCN3C(=O)c2ccccc2)cc1	inactive
O=C(Nc1cccc(C(=O)N2CCN(c3ccc(Cl)cc3)CC2)c1)c1nsc2ccccc12	inactive
CC(=O)N1CCc2c(sc(NC(=O)CSc3ccccc3)c2-c2nc3ccccc3s2)C1	26.9 µM (active)
O=c1c(-c2ccc(O)cc2)coc2cc(O)ccc12	inactive
O=c1c(O)c(-c2ccc(O)cc2)oc2cc(O)cc(O)c12	inactive
COc1ccc(NC(=O)Cn2c(SCc3ccc(F)cc3)nc3cccnc32)cc1OC	inactive
CCCN(c1ccccc1CC)S(=O)(=O)c1ccc2c(c1)CC(C)N2C(=O)C1CC1 (configuration not stated)	13.5 µM (active)
Cc1nc(Nc2n[nH]c3c2CN(C(=O)N[C@H](CN(C)C)c2ccccc2)C3(C)C)c2sccc2n1	inactive
COc1ccc(Nc2nc(-c3ccc(C)cc3)nc3ccccc23)c(OC)c1	inactive
Cc1cc(SCC(=O)Nc2nsc(-c3ccc(C(C)(C)C)cc3)n2)nc2ccccc12	inactive
